Compound activity deposited in PubChem by National Center for Advancing Translational Sciences (NCATS).
An excerpt weighted towards active compounds, which were near 9.8% of everything screened.
JMJD2E inh: qHTS Assay for Inhibitors of Human Jumonji Domain Containing 2E (JMJD2E); Potency, µM (top dose mostly 57.1 µM), for the others: top-dose activity change, negative = inhibition, most hits filed as inhibitors; Lysine-specific demethylase 4E (Homo sapiens), B2RXH2; JMJD2E catalytic domain, FDH-coupled NADH fluorescence (FDH is formaldehyde dehydrogenase); 230,000 compounds, 1.6% hits; active = well fitted inhibition curve with a large enough effect, not every such curve was filed as active; inconclusive = small, poorly fitted or top-dose-only effect, or another doubt; inactive = no such curve, though single readings can be large or run the other way;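 note: potency is the fitted concentration of half-maximal effect; 0% = wells with enzyme and -100% = buffer wells without enzyme; nearly all actives have a fitted effect of over 50% in size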
Target sequence (B2RXH2 1-337 limits assumed): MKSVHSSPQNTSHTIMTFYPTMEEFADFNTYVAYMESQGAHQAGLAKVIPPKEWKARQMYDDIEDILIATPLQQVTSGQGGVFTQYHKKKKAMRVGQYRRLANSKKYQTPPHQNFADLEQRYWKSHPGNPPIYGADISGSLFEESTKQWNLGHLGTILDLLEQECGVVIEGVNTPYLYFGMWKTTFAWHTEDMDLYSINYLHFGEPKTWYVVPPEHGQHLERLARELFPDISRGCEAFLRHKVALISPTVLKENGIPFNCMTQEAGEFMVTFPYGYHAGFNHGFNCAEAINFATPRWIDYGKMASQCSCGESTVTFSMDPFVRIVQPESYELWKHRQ
ALDH1A1 block: qHTS Assay for Inhibitors of Aldehyde Dehydrogenase 1 (ALDH1A1) | Aldehyde dehydrogenase 1A1 (Homo sapiens), P00352 | Potency, µM (highest dose often 75.3 µM), for the others: at the highest dose activity, negative = inhibition, most hits filed as inhibitors | 220,000 compounds, 7.3% hits | Purified ALDH1A1, NADH fluorescence, propionaldehyde substrate; active = well fitted inhibition curve with a large enough effect, not every such curve was filed as active; inconclusive = small, poorly fitted or top-dose-only effect, or another doubt; inactive = no such curve, though single readings can be large or run the other way;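 note: potency is the fitted concentration of half-maximal effect; plate controls were no enzyme wells and a reference inhibitor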
HTT cytoprotect: qHTS Multiplex Assay to Identify Dual Action Probes in a Cell Model of Huntington: Cytoprotection (ATP). Potency, µM (series often up to 56.4 µM), for the others: cytoprotection (ATP increase), hits mostly activators. PC12 HTT-Q103 induced, cytoprotection, ATP luminescence, 40 h. 230,000 compounds, 0.14% hits. AID 1471, 2008; note: potency is the fitted concentration of half-maximal effect; % of control where 0% means no effect; nearly all actives have a fitted effect of over 45% in size
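Quantitative HTS on tebufenozide-induced (100 nM) PC12 cells expressing HTTQ103 exon 1–GFP; compounds tested as a concentration series; survival measured via cellular ATP.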
CBFb RUNX1 block: qHTS Assay for Compounds Blocking the Interaction Between CBF-beta and RUNX1 for the Treatment of Acute Myeloid Leukemia. AID 1477, 2009. AlphaScreen CBFb-His/RUNX1-biotin binding, biochemical. Runt-related transcription factor 1 (Homo sapiens) + Core-binding factor subunit beta …. 230,000 tested, under 10 active. Potency, µM (highest dose often 59.8 µM), for the others: at the top dose activity, negative = inhibition, usual class: inhibitors; note: % of control where 0% means no effect
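Bead-based AlphaScreen assay; binding partners His-tagged CBF-beta and biotinylated RUNX1 at 30 nM each. Compound exposure 15 min after a 20-min protein preincubation; bead step 90 min; all steps at room temperature.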
HttQ103 aggreg: qHTS Multiplex Assay to Identify Dual Action Probes in a Cell Model of Huntington: Aggregate Formation (GFP). PC12 HttQ103-GFP aggregates, Acumen cytometry, 40 h. Potency, µM (titrated, usually from 46.1 µM), for the others: top-dose activity change, negative = inhibition, actives largely listed as inhibitors. 220,000 compounds, 1.1% hits; note: potency is the fitted concentration of half-maximal effect; % is set by controls: 0 for no effect and ±100 for the full control effect; nearly all actives have a fitted effect of over 60% in size
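PC12 cells stably carrying ecdysone-inducible HTT exon 1 Q103–GFP were induced with tebufenozide (100 nM final) and treated with library compounds in titration. GFP aggregates in lysates were counted by laser scanning cytometry.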
HPGD block: qHTS Assay for Inhibitors of HPGD (15-Hydroxyprostaglandin Dehydrogenase). purified HPGD, NADH fluorescence kinetic, PGE2 substrate. Potency, µM, without a hit: top-dose activity change, negative = inhibition, most hits filed as inhibitors. 150,000 compounds, 4.3% hits. AID 894, 2007; active = well fitted inhibition curve with a large enough effect, not every such curve was filed as active; inconclusive = small, poorly fitted or top-dose-only effect, or another doubt; inactive = no such curve, though single readings can be large or run the other way; note: potency is the fitted concentration of half-maximal effect; % is set by controls: 0 for no effect and ±100 for the full control effect
Target sequence (P15428 whole entry, looked up): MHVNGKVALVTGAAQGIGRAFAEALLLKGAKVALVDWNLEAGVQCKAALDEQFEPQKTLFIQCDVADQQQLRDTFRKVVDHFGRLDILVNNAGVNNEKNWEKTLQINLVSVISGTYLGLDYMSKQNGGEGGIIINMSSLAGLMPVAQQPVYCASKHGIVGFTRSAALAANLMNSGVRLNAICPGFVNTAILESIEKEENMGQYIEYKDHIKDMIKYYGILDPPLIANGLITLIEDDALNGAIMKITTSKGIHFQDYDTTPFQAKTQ
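20 nM HPGD preincubated 15 min at room temperature with compound in 50 mM Tris-HCl pH 8, 0.01% Tween 20. Started with 1 mM NAD+ and 30 uM prostaglandin E2; NADH fluorescence (360/450 nm) read 5 times over 30-s intervals, last minus first.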
The depositor's hits bear a star; ? = inconclusive; / = no result shown; [ ] = dose if it differs, or a comment. Unless noted, calls come from the whole dose curve; as a rule, active = well fitted curve in the direction sought with a large enough effect; inconclusive = small, poorly fitted or top-dose-only effect, or another doubt; inactive = no such curve, though single readings can be large; an effect the other way counts as inactive or inconclusive.

SMILES	JMJD2E inh	ALDH1A1 block	HTT cytoprotect	CBFb RUNX1 block	HttQ103 aggreg	HPGD block
CCCOc1ccc(C(=O)CCNc2ccc(C)c(Cl)c2)cc1	3%	18µM*	0%	4%	4%	-5%
O=C(CSc1nnc2scc(-c3ccccc3)n12)N1CCCc2ccccc21	12%	11µM*	15%	3%	-11%	-9%
Cc1cc(C(=O)Nc2nc(-c3ccccn3)cs2)ccc1[N+](=O)[O-]	?	?	-136%	/	-21%	/
CCN(CC(=O)NCCC1=CCCCC1)S(=O)(=O)c1ccccc1	1%	/	-1%[10 µM]	5%	5%[9.22 µM]	/
Cc1ccc(S(=O)(=O)/C(C#N)=C/c2ccccc2OCc2ccccc2)cc1	?	?	-7%[10 µM]	-19%	19%	?
CSCCC(Nc1ncnc2ccc(Br)cc12)C(=O)O (configuration not stated)	1%	?	-15%[10 µM]	3%	-8%	-19%
CCOC(=O)CN1C(=O)S/C(=C/c2ccc(OC)c([N+](=O)[O-])c2)C1=O	8%	13µM*	11%[10 µM]	0%	2%	16µM*
Cc1[nH]nc(Nc2ccccc2)c1[N+](=O)[O-]	1%	-3%	3%	-1%	-8%	-28%
COC(=O)c1c(NC(=O)Nc2ccc(Cl)cc2)sc(C)c1C	?	-16%	-10%	-1%	5%	-22%
C=CCn1c(NC(=O)c2ccccc2Cl)c(C#N)c2nc3ccccc3nc21	?	?	-45%	21%	16µM*	?
Fc1ccc2[nH]c3c(N4CCN(c5ccccc5)CC4)ncnc3c2c1	?	-2%	30%[1.9 µM]	-3%	22µM*	?
C=CCc1ccccc1OC[C@H](O)CNC(C)C	2%[25.5 µM]	12%[20.9 µM]	1%[40.3 µM]	20%[21.7 µM]	/	-6%
Cc1ccc(C(=O)Nc2ccccc2-c2ccccc2)cc1[N+](=O)[O-]	5%	18µM*	-8%	-9%	13%	-6%
Cc1cccc(NC(=O)CSc2cc(C)c(C#N)c3nc4ccccc4n23)c1	13%	/	-9%[10 µM]	7%	2%[9.22 µM]	/
CCCn1c(CN2CCN(C(=O)OCC)CC2)nc2c1c(=O)n(C)c(=O)n2C	8%	7%	-19%	5%	-10%[9.22 µM]	/
COc1cc(NC(=O)c2cc(C3CC3)on2)c(OC)cc1Cl	-2%	?	-5%	5%	7%	?
O=C(Nc1cccnc1)c1ccccc1-c1nc(-c2ccccc2F)no1	4%	11µM*	-26%	-4%	7%[9.22 µM]	1%
CCN1CCC2(CC1)N=C(c1ccc(F)cc1)C(=S)N2C(=O)c1ccc(C(C)(C)C)cc1	0%	28µM*	-19%[10 µM]	6%	13%	/
CC(C)NC(=O)CSCc1c(F)cccc1Cl	10%	?	8%[10 µM]	-5%	0%	16µM*
CCCSC1=N/C(=C\c2ccc([N+](=O)[O-])o2)C(=O)S1	?	14µM*	-23%	/	25%	/
Cc1nc(-c2cc(C#N)c(Sc3ccc(Cl)cc3Cl)nc2C)cs1	4%	-13%	5%[10 µM]	8%	-19%[9.22 µM]	/
COc1cc(CNC2CCCC2)cc(Cl)c1OCc1ccc(F)cc1	0%	17%	-2%[10 µM]	9%	?	0%
Cc1cc(Br)cn2cc(C(=O)O)nc12	-11%	-5%	-33%	1%	-4%	/
CC1(C)CC(=O)C(Sc2ccccc2)=C(O)C1	-9%	20µM*	14%[10 µM]	6%	-5%[9.22 µM]	/
COc1ccc(-c2nc(-c3ccccn3)nc(N3CCN(C)CC3)c2C#N)cc1	-3%	14µM*	-44%	-6%	-6%	/
SMILES	JMJD2E inh	ALDH1A1 block	HTT cytoprotect	CBFb RUNX1 block	HttQ103 aggreg	HPGD block
O=C(CN1CCCC1)Nc1ccc(F)cc1	?	25µM*	3%[10 µM]	0%	27%[9.22 µM]	/
COc1ccc(N2Cc3ccccc3C2=NC(=O)c2cncc(Br)c2)cc1	0%	?	4%[10 µM]	-2%	-9%	/
CCCCC(=O)N1CCN(c2ccc(OC)cc2[N+](=O)[O-])CC1	0%	?	44%[10 µM]	-1%	-9%	14µM*
CN(Cc1ccccc1)C(=O)CSc1nc2ccccc2c(=O)n1Cc1ccco1	1%	7.9µM*	-3%	-2%	?	-26%
CC(C)CN1C(=O)c2ccc(C(=O)Nc3ccccn3)cc2C1=O	3%	1.1µM*	14%	5%	-1%	-9%
Cc1nc2ccccc2n1CC(O)COC1CCCCC1 (configuration not stated)	4%	?	2%[10 µM]	7%	?	-1%
CCOc1cc(C2NC(=O)NC(O)(C(F)(F)F)C2C(=O)c2ccc(OC)cc2)ccc1O (configuration not stated)	8%	5.6µM*	24%[10 µM]	2%	12%	-12%
O=c1c(CCc2ccccc2)nc2cnc(N3CCNCC3)nc2n1CCc1ccccc1	/	?	-329%	/	/	?
CCCNC(=O)OC[C@@H]1O[C@H](CCO/N=C(\C)CCN2CCc3nc(-c4ccccc4)c(-c4ccccc4)cc3C2)C=C[C@@H]1Oc1ccc(OC)cc1	/	2%[13.5 µM]	-9%[10 µM]	12%[13.1 µM]	/	/
Cc1ccccc1NC(=O)Cn1cnc2c(oc3nc4c(cc32)COC(C)(C)C4)c1=O	-21%	22µM*	-15%[10 µM]	2%	20%	-10%
CC(C)(C)c1ccc(CSc2nnc(-c3ccccn3)n2Cc2ccco2)cc1	-2%	?	6%	1%	14µM*	-24%
O=C(NC1CCCCC1)c1cc([N+](=O)[O-])ccc1N1CCCCC1	0%	13µM*	-13%[10 µM]	3%	-12%	-7%
